Data on eight compounds can be found in PubChem BioAssay (NCATS).

“And” between values parts separate entries of the source, which are not always exact repeats. Identical values can stand only once. A number with no mark means an inactive call. Inconclusive results are not listed. The source made the active and inactive calls. Unless noted, the call rests on the fitted dose curve; in most records, active means well fitted curve in the direction sought with a large enough effect; inconclusive means small, poorly fitted or top-dose-only effect, or another doubt; inactive means no such curve, though single readings can be large; an effect the other way counts as inactive or inconclusive.

The nature of assay [1]: Cellular Toxicity (caspase-3) HUV-EC-C (AID 656).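 Further: 0% = DMSO basal and 100% = 100 µM tamoxifen.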 Summed up: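 HUV-EC-C endothelial cells, 1000/well, were pre-incubated 5 hr at 37°C, then exposed to compounds for 16 hr at 37°C. Caspase-Glo 3/7 luminescence was read after 20 min at room temperature. AC50 came from Hill fits, normalized to DMSO and 100 uM tamoxifen.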
Assay [2] can be described thus: Cellular Toxicity (caspase-3) SK-N-SH (AID 661).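 Further: 0% = DMSO basal and 100% = 10 µM staurosporine.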 In a few lines: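 Human neuroblastoma SK-N-SH, 1500 cells/well, 5 hr pre-incubation, then compound 16 hr, 37 °C. Caspase-Glo 3/7 reagent, 1 hr RT, luminescence. Norm. to DMSO/10 uM staurosporine; Hill-fit AC50.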
The nature of assay [3]: Cellular Toxicity (caspase-3) H-4-II-E (AID 663).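 Further: cells exposed to compound for 16 hr before readout; 0% = DMSO basal and 100% = 100 µM tamoxifen.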 As to conditions: Potency: caspase-3 activation. Summed up:
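Luminescence from caspase-cleaved aminoluciferin substrate, read 20 min after reagent addition, reports caspase 3/7 activation in rat H-4-II-E cells after 16 hr compound exposure. Normalized to DMSO (basal) and 100 uM tamoxifen (100%); AC50 from Hill fits.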

Assay [4] is described as follows: Cell Viability - LYMP1-002 - Assay at 16 hr (AID 948).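 Further: 0% = DMSO alone and full effect = 92 µM tetraoctylammonium bromide.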 In a few lines:
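Human lymphoblastoid cells (LYMP1-002), 2500/well, were preincubated 5 hr at 37 C, then exposed to compounds for 16 hr at 37 C in complete medium. Cellular ATP was read by CellTiter-Glo luminescence after 30 min at room temperature; AC50 from Hill fits.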

A short description of assay [5]: MultiTox-Fluor Cytotoxicity Assay - LYMP1-002 - Dead Cells (AID 960). Further: nearly all actives have a fitted effect of over 60% in size. In a few lines:
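LYMP1-002 cells 2500/well; 5 hr 37 C pre-incubation; compound 16 hr 37 C; MultiTox-Fluor reagent 60 min RT; dead-cell fluor Ex/Em 485/520. Norm. to DMSO (0%) vs 15 uM tetraoctylammonium bromide (100%); Hill AC50.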

A short description of assay [6]: Cell Viability - LYMP1-003 - Assay at 24 hr (AID 963).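 Further: plate controls were DMSO only for no effect and tetraoctylammonium bromide positive control for full effect.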 Summed up:
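Cells seeded at 2500/well, 5 hr at 37 C; compounds added; 24 hr at 37 C; CellTiter-Glo added, 30 min room temperature; luminescence read. Decrease in ATP taken as cytotoxicity, AC50 from Hill modelling.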

Assay [7] can be described thus: Cell Viability - LYMP2-003 (AID 965).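 Further: cells exposed to compounds for 24 h before reading; 0% = DMSO only and full effect = 92 µM tetraoctylammonium bromide; nearly all actives have a fitted effect of over 50% in size.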 Summed up:
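Human lymphoblastoid cells (2500/well) were pre-incubated 5 hr at 37 C, then exposed to compounds over a concentration range for 24 hr at 37 C. Intracellular ATP was read by CellTiter-Glo luminescence; AC50 came from Hill-equation fits.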

A short description of assay [8]: Cell Viability - LYMP2-009 (AID 968).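 Further: series mostly up to about 92 µM; 0% = DMSO alone and the full-kill end = tetraoctylammonium bromide at 92 µM; nearly all actives have a fitted effect of over 55% in size.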
Assay [9] can be described thus: Cell Viability - LYMP2-013 (AID 970).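 Further: series mostly up to about 92 µM; 0% = DMSO only and full inhibition = tetraoctylammonium bromide control; nearly all actives have a fitted effect of over 55% in size.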 In a few lines: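 qHTS; 2500 lymphoblastoid cells/well; 5 hr 37 C settle; cpd 24 hr 37 C; CellTiter-Glo, 30 min RT; luminescence. AC50 = Hill fit.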
Assay [10] is described as follows: Cell Viability - LYMP2-017 (AID 972). Further: series mostly up to about 92 µM; on the % scale 0 is the no-effect control and ±100 the full control effect; nearly all actives have a fitted effect of over 55% in size. Summed up: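 2500 cells/well, 5 h 37 C; cpd 24 h 37 C in complete medium; CellTiter-Glo, 30 min RT; luminescence (ATP). AC50 via Hill fit, qHTS.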
Assay [11] in a line: Cell Viability - LYMP2-023 (AID 975).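 Further: cellular ATP measured by luciferase luminescence as viability proxy; series mostly up to about 92 µM; plate controls were DMSO only for no effect and 92 µM tetraoctylammonium bromide control for full effect; nearly all actives have a fitted effect of over 55% in size.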 Summed up:
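2500 cells/well, 5 hr 37 C; cpd 24 hr 37 C; CellTiter-Glo, 30 min RT; luminescence. qHTS conc-response, Hill fit -> AC50. Pos ctrl tetraoctylammonium bromide.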

Assay [12] in a line: Cell Viability - LYMP2-002 (AID 977).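 Further: series mostly up to about 92 µM; plate controls were DMSO only for no effect and 92 µM tetraoctylammonium bromide for full effect.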 In a few lines: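 Luminescent ATP readout (CellTiter-Glo, 30 min room temperature) after 24 h compound exposure at 37 C of a human lymphoblastoid line, 2500 cells/well. AC50 values derived by standard Hill fitting of qHTS concentration-response data.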
A short description of assay [13]: Cell Viability - LYMP2-012 (AID 982).
The target in assay [14] is Retinoic acid receptor RXR-alpha (Homo sapiens) (UniProt P19793). In words: qHTS assay for small molecule agonists of retinoid X receptor alpha signaling (AID 588544; calls by dose curve;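 further: 0% = DMSO basal wells and 100% = reference agonist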). For orientation: Quantitative high-throughput screening tests each substance at several concentrations.
Sequence of Retinoic acid receptor RXR-alpha (Homo sapiens) (P19793 whole entry, looked up): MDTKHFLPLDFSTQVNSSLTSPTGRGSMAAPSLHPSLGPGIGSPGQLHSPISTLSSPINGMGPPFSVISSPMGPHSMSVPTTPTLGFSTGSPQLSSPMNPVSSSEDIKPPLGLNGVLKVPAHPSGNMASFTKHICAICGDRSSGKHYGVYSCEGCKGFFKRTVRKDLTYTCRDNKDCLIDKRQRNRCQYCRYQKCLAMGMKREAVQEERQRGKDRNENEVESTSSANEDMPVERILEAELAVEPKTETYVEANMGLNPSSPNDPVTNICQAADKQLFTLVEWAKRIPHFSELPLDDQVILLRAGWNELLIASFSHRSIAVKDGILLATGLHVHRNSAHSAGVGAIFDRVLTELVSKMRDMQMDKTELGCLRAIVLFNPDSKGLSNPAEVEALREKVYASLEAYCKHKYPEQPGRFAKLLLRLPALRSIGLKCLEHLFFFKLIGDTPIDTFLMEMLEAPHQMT
The target is the same in assay [15]. In words: qHTS assay for small molecule antagonists of retinoid X receptor alpha signaling (AID 588546; active means well fitted inhibition curve with a large enough effect in the signal ratio, with a control signal flat, not every such curve was filed as active; the % refers to the signal ratio;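 further: cells stimulated with 9-cis-retinoic acid as agonist; on the % scale 0 is the no-effect control and ±100 the full control effect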). To be noted: HEK293T RXRa-UAS-bla, beta-lactamase ratio, antagonist mode. Summed up: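 Beta-lactamase reporter inhibition, read as CCF4 fluorescence ratio (ex 405, em 460/530 nm) after 2 h at RT. HEK293T UAS-bla cells, 2500/well, were stimulated with 9-cis-RA at 500 or 100 nM final alongside test compound for 18 h at 37 C.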

Assay [16] in a line: qHTS assay for small molecule activators of the p53 signaling pathway (AID 651743; active means well fitted activation curve with a large enough effect in the signal ratio, not every such curve was filed as active; the % refers to the signal ratio; further: potency means the concentration at half of the fitted maximal effect; on activation: series mostly up to about 92 µM; % of control where 0% means no effect). As to conditions: HCT-116 p53RE-bla, beta-lactamase FRET ratio, 16 h; activation: hits give high values. Summed up: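 Cell-based beta-lactamase reporter (p53 response elements, HCT-116 background). After a 5-hour preincubation, cells received compound for 16 hours at 37 C; substrate development ran 2 hours at room temperature.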

Assay [17] can be described thus: qHTS assay for small molecule agonists of the antioxidant response element (ARE) signaling pathway measured by Nrf2-dependant transcriptional activity - cell viability counter screen (AID 720653; active means well fitted curve in the direction sought with a large enough effect in the repeat runs; an effect the other way counts as inactive or inconclusive; further: on the % scale 0 is the no-effect control and ±100 the full control effect). To be noted: ARE-bla HepG2 viability, CellTiter-Glo ATP luminescence, 16 h; hits give low values. Summed up: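 ARE-bla HepG2 cells (2,000/well) rested 5 hrs at 37C/5% CO2, then exposed to compounds in DMSO for 16 hrs. Viability was read in the same wells as intracellular ATP by luminescence, 30 min at room temperature after reagent addition.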

Assay [18] in a line: Cellular Toxicity (caspase-3) SHSY5Y (AID 657). In a few lines:
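SH-SY5Y human neuroblastoma cells (1500/well) were treated with compounds for 16 h at 37 °C, then Caspase-Glo 3/7 luminescence was read after 1 h at room temperature. Data normalized to DMSO and 10 uM staurosporine; AC50 from Hill fits.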

Assay [19] in a line: Cell Viability - LYMP1-003 - Assay at 40 hr (AID 964). Further: series mostly up to about 92 µM; on the % scale 0 is the no-effect control and ±100 the full control effect; nearly all actives have a fitted effect of over 60% in size. Summed up: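 Cells were seeded at 2500 per well and incubated 5 hr at 37 C. Compounds were added across a concentration series and left 40 hr at 37 C. CellTiter-Glo was added for 30 min at room temperature before luminescence reading.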
Assay [20] in a line: Cell Viability - LYMP2-011 (AID 969).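 Further: 0% = DMSO only and full inhibition = 92 µM tetraoctylammonium bromide; nearly all actives have a fitted effect of over 60% in size.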 Summed up:
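2500 cells/well, 5 hr 37 C; compound added, 24 hr 37 C; CellTiter-Glo 30 min RT; luminescence. qHTS concentration-response, Hill-equation AC50. Tetraoctylammonium bromide positive control.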

For `O=[N+]([O-])c1ccc(Cl)c(Cl)c1Cl`, the compound was called inactive in assay [1], in assay [4], in assay [6] and in [14]. Further, the Potency entry in [2], in [3], in [5], in [7], in assay [8] and in assay [9] was “inactive” throughout. In addition, the Potency entry in assay [10], in assay [11], in assay [12] and in assay [13] was “inactive” in each case. The values for the max response in assay [15] and in assay [17] were 7.17% and -7.85%, respectively. In addition, the activation in assay [16] is -2.43%.
`OCC(Cl)CCl` (stereo unspecified): the result in assay [18], in assay [4], in [6] and in [14] was inactive. Also, the Potency entry in assay [2], in assay [3], in assay [5], in assay [19], in [7] and in assay [8] was “inactive” each time. Besides, the Potency entry in assay [20], in assay [9], in assay [10], in assay [11], in assay [12] and in assay [13] was “inactive” each time. Moreover, the max response was -4.6% in [15] and -10.2% in assay [17]. In addition, the activation in assay [16] is -0.732%.
Regarding `Nc1c(Cl)cc([N+](=O)[O-])cc1Cl`, the outcome in assay [1], in assay [18], in [4], in assay [6] and in [14] was inactive. For the same compound, the Potency entry in assay [19], in assay [7], in assay [8], in assay [20], in assay [9] and in assay [10] was “inactive” in each case. Besides, the Potency entry in assay [11], in assay [12] and in [13] was “inactive” in each case. Besides, the max response in assay [15] was 5.54% and -6.63%; in [17] it was 8.8% and -9.21%.
In the case of `C=CCc1cc(OC)c2c(c1)OCO2`, the outcome in [1], in assay [18], in assay [4], in assay [6] and in assay [14] was inactive. The Potency result in assay [2], in assay [3], in assay [5], in assay [19], in assay [8] and in [20] was “inactive” in each case. The Potency entry in assay [9], in assay [10], in assay [12] and in assay [13] was “inactive” each time. Moreover, the figures for the max response in [15] and in assay [17] were 9.86% and -2.49%, respectively. For the same compound, in assay [16], the activation is -0.222%.
As for `CCCCNC(=O)n1c(NC(=O)OC)nc2ccccc21`, the compound was called inactive in [18], in assay [4], in assay [6] and in assay [14]. Besides, the Potency result in [7], in [8], in [20], in assay [9], in assay [10] and in assay [11] was “inactive” in each case. For the same compound, the Potency result in assay [12] and in assay [13] was “inactive” each time. The max response in assay [15] is -15.6%; in assay [17], 2.42% and 7.38%. The Potency in [16] is 14.1 µM (active).
Turning to `Clc1cccc(Cl)c1`, the call in [1], in [18], in assay [4], in assay [6] and in assay [14] was inactive. Further, the Potency result in assay [2], in [3], in assay [5], in assay [7], in assay [20] and in [9] was “inactive” each time. The Potency entry in [10], in assay [11], in assay [12] and in assay [13] was “inactive” throughout. Further, in [15], the max response is 24.2%.
In the case of `CCCCCOC(=O)c1ccccc1C(=O)OCCCCC`, the call in [1], in assay [18], in assay [4], in assay [6] and in assay [14] was inactive. Further, the Potency entry in assay [2], in assay [3], in assay [19], in [7], in assay [8] and in assay [20] was “inactive” each time. For the same compound, the Potency entry in assay [9], in [10], in assay [11], in [12] and in assay [13] was “inactive” each time. In addition, the max response is -6.11% in [15]; 0.29% and 4.72% in assay [17]. In assay [16], the activation was -1% and 1.8%.
For `C/C=C/C=O`, the call in assay [1], in assay [18], in assay [4], in assay [6] and in assay [14] was inactive. Further, the Potency entry in [2], in [3], in assay [5], in assay [19], in assay [7] and in assay [8] was “inactive” each time. For the same compound, the Potency entry in [9], in assay [10], in assay [12] and in [13] was “inactive” each time. In addition, the max response in [17] was -9.77%.
